Most compounds without a hit are left out; they make up all but 2.8% or so of the library.
MITF TRPM1 inh: MITF TRPM1 promoter inhibition in SK-MEL-5 cells. AID 488899. SK-MEL-5 TRPM1 promoter luciferase, 24 h. inhibition, % at 12.5 µM. 330,000 compounds, 0.83% hits;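 active = mean inhibition across replicates of 60% or more, whatever share of single replicates reaches that level; inconclusive = some that reach 60%, reason not given; inactive = mean inhibition across replicates below 60%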
Peg3 prom inh-1: inhibitors of Peg3 promoter. HeLa PEG-Prom luciferase reporter, luminescence, overnight. inhibition, % at 20 µM. 360,000 compounds, 1.7% hits;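 active = inhibition of at least 50% at 20 µM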
KKLEB cytotox: counter-screen for CF NF-kB inhibitors: cytotoxicity; 360,000 compounds, 0.36% hits; activity change (cytotoxicity), % at 5 µM; AID 602141; KKLEB CF airway cells viability, ATPlite luminescence, overnight; stronger effect = lower value; cells stimulated with P. aeruginosa culture filtrate;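 active = corrected activity change at or below -50% at 5 µM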
CF NFkB inh: cystic fibrosis NF-kB activation inhibition; AID 588850; KKLEB NF-kB-GFP reporter, PAF-induced, GFP fluorescence overnight; 360,000 compounds, 0.86% hits; inhibition, % at 5 µM;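 active = at least 50% inhibition at 5 µM, scaled per plate between neutral and stimulator controls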;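 also: PAF is a Pseudomonas aeruginosa culture filtrate used as stimulus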
B2AR ag: activates human beta-2 adrenergic receptor causing internalization; AID 504454; Am2.2-beta2AR cells, FAP receptor internalization, flow cytometry; response, % (test concentration not listed); 340,000 compounds, 0.43% hits;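 active = response above a set limit, near 3 SD of response in nonfluorescent compounds, cut at about 42% in these data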
Target sequence (P07550 whole entry, looked up): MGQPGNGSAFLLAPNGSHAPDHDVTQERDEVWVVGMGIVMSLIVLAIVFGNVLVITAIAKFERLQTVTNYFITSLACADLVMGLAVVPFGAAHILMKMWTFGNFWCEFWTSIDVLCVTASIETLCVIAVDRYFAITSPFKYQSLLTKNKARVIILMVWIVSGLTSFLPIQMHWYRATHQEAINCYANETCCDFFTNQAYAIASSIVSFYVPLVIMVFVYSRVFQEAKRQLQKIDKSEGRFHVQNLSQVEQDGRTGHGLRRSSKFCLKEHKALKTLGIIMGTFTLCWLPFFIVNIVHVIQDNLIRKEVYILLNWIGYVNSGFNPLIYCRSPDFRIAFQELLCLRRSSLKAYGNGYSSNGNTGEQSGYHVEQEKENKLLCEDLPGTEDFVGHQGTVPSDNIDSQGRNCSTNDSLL
HIF-2a block: inhibitors of HIF-2a | AID 624352 | 360,000 compounds, 0.72% hits | inhibition, % at 18.8 µM | 786-0 RCC cells HIF-2a reporter, luciferase luminescence, overnight;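 active = inhibition of the luminescence signal of 40% or more relative to plate controls, in a single-dose primary screen at 18.75 µM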
Peg3 prom inh-2: confirmation of Peg3 promoter inhibitors | inhibition, % at 20 µM | 1,300 compounds, 84% hits | shares compounds with Peg3 prom inh-1 | HeLa PEG-Prom luciferase reporter, luminescence, overnight;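 active = at 20 µM dose, 40% or more inhibition averaged across four replicates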
Hits are given with their value; - = inactive; ? = inconclusive; . = no result given; ! = not confirmed by another sample.

SMILES	MITF TRPM1 inh	Peg3 prom inh-1	KKLEB cytotox	CF NFkB inh	B2AR ag	HIF-2a block	Peg3 prom inh-2
CCCC(=O)NC(c1ccc(OC)cc1)c1c(O)ccc2ccccc12 (stereo not drawn)	-	-	-	-	-	-	.
Clc1ccc(NNc2ccnc3cc(Cl)ccc23)cc1	-	-	-	-	-	-	.
O=C(NC1CC1)c1cc(-c2ccc(Br)cc2)nc2ccccc12	-	-	-	-	-	-	.
O=C(Nc1ccccc1N1CCCC1)c1cccc(-c2cc3ccccc3oc2=O)c1	-	-	-	-	-	-	.
O=C1c2cccc3cccc(c23)C(=O)N1CCCN(C(=O)c1cccs1)c1cccc(F)c1	-	52	-	-	-	-	-
CC1=CC(C)[C@H](/C=N/n2c(=O)[nH]c3c([nH]c4ccc(C)cc43)c2=O)C(C)C1 (stereo partly drawn)	-	62	-	-	-	-	-
CCC(=O)NC(c1ccc(C)cc1)c1ccc2cccnc2c1O (stereo not drawn)	?	60	-	-	-	-	68
CC(C)CCCCCCCCCCCCC(=O)NCC(=O)NC1C(O)C(O)C(Nc2ncnc3nc[nH]c23)OC1C(O)CO (stereo not drawn)	76.2	99.9	-	90.4	-	69.4	99.3
CC(C)(C)S(=O)N1Cc2cc(C(=O)NCc3ccc(Oc4ccccc4)cc3)nc(-c3cccc(-c4cc5ccccc5o4)c3)c2[C@@H]1CCO (stereo partly drawn)	.	80	-	-	.	-	-
Cc1cn([C@H]2C[C@H](O)[C@@H](CCC(=O)NCCCc3ccccc3)O2)c(=O)[nH]c1=O	.	-	-	-	.	-	.
CCOC(=O)c1ccc(NC(=O)C2CCCN(S(=O)(=O)c3ccc(F)cc3)C2)cc1 (stereo not drawn)	-	74	-	-	-	-	56
CCC(=O)c1ccc(OCC(O)CN(C)C2CCCCC2)cc1 (stereo not drawn)	-	-	-	-	-	-	.
S=c1[nH]cc2cnccn12	.	-	-	-	.	-	.
O=C(/C=C\Nc1ccc2c(c1)OCO2)c1ccccn1	75	85	-54	-	-	71	71
COc1cc(/C=N/NC(=O)c2cccc([N+](=O)[O-])c2)ccc1OCc1ccccc1	-	-	-	-	-	-	.
O=C(C=CC=Cc1ccccc1)c1ccc([N+](=O)[O-])cc1	.	-	-	-	.	-	.
CCN1CCCC1CN(Cc1cc2ccc(C)cc2[nH]c1=O)C(=S)Nc1ccc(OC)cc1 (stereo not drawn)	-	63.1	-	-	-	-	79.6
COc1ccc(CC(N)c2csc(Nc3ccccn3)n2)cc1 (stereo not drawn)	.	-	-	-	.	-	.
COc1ccc(C2C=CC(=O)CC2)c(OC)c1 (stereo not drawn)	.	.	.	.	.	-	.
CCN(CC)CCOc1ccc(/C(=C(/Cl)c2ccccc2)c2ccccc2)cc1	-	102!	-	-	-	-	96
Cc1cc(Br)ccc1NC(=O)CN1C(=O)C2C3CC(c4ccccc4)C(C3)C2C1=O (stereo not drawn)	-	56	-	-	-	-	63
COC(=O)c1ccc(C(C(=O)NCc2ccccc2)N(Cc2cccs2)C(=O)c2cnccn2)cc1 (stereo not drawn)	-	-	-	-	-	-	.
COc1cccc(-c2cccc(-c3nc(C(=O)NCc4ccc(Oc5ccccc5)cc4)cc4c3[C@H](CCO)N(S(=O)C(C)(C)C)C4)c2)c1 (stereo partly drawn)	.	73	-	-	.	-	-
COc1ccc(OC)c(NC(=O)c2cc3c(Cl)nc4ccccc4c3s2)c1	-	65	-	-	-	-	-
CCCn1c(SCC(=O)N2CCCc3ccccc32)nc2c1c(=O)n(C)c(=O)n2C	-	-	-	-	-	-	.
SMILES	MITF TRPM1 inh	Peg3 prom inh-1	KKLEB cytotox	CF NFkB inh	B2AR ag	HIF-2a block	Peg3 prom inh-2
CCN(CC)c1ccc(C(=C2C=CC(=[N+](CC)CC)C=C2)c2ccccc2)cc1	109	96	-86	85	59	84	99
COc1cccc(C(C)(O)c2nc(-c3ccc(F)c(Cl)c3)cs2)c1 (stereo not drawn)	.	-	-	-	.	-	.
Cc1ccc(CC(=O)Nc2cccc(C(=O)Nc3c(C)n(C)n(-c4ccccc4)c3=O)c2)cc1C	.	-	-	-	.	-	.
COc1ccc(-c2cc(C(=O)N3CCN(c4ncccn4)CC3)c3ccccc3n2)c(OC)c1	-	53	-	-	-	-	45
CCOC(=O)C1=C(COCCN)NC(C)=C(C(=O)OC)C1c1ccccc1Cl (stereo not drawn)	-	68.7!	-	-	-	-	88.7
Cc1cc(C)c(CN2CCN(CCCn3cnc(C(=O)Nc4ccc(C)c(C)c4)n3)CC2)c(C)c1	84.2	97.9	-	-	-	-	96.6
CS/C(=N\S(=O)(=O)c1ccccc1)c1ccccc1	-	-	-	-	-	-	.
COc1ccc(-c2sc3cc(OC)ccc3c2-c2ccc(OCCN3CCCCC3)cc2)cc1	.	.	.	.	.	-	.
COc1ccc2c(c1)C(C)(Cc1ccc(C(=O)c3ccccc3)cc1)C(=O)N2 (stereo not drawn)	.	-	-	-	.	-	.
COc1ccc(-c2cc(C(=O)N(C)Cc3cccc(OC)c3OC)c3ccccc3n2)cc1OC	-	55.1	-	-	-	-	56.2
COc1ccc(CN(C)C(=O)c2cc(-c3ccccc3)nc3ccc(C)cc23)c(OC)c1OC	-	58.8	-	-	-	-	59.5
CCOc1cc(/C=N/Nc2nc(-c3cccc(S(=O)(=O)N4CCCC4)c3)cs2)ccc1O	-	52	-	-	-	-	47
CCOC(=O)c1cccc(Nc2nc(-c3cccnc3)nc3ccccc23)c1	-	63.2	-	-	-	-	90.3
COc1ccc(-c2cc(NC=O)c3ncc(-c4ccc(OC)c(OC)c4)n3c2)cc1	.	-	-	-	.	-	.
O=C(C[C@H]1C[C@H](C(=O)N2CCCCC2)[C@@]2(CCc3ccccc3)c3[nH]c4ccc(Cl)cc4c3CCN2C1=O)NCCc1ccccn1	-	69	-	-	-	-	88
CCOc1ccc(-c2ccc(SC)nn2)cc1	62	76	-60	-	-	-	45
Cc1ccc(S(=O)(=O)/N=C2/C=C(C3C(=O)CC(C)(C)CC3=O)C(=O)c3ccccc32)cc1	-	-	-	-	-	-	.
CCn1c2ccccc2c2cc(NC(=O)C(C)OC(=O)c3ccc(NC(=O)CC#N)cc3)ccc21 (stereo not drawn)	-	67	-65	-	-	-	55
COCc1ccc(O)c2ncccc12	-	-	-	-	-	-	.
COc1ccc(CCN2CC(C(=O)NCc3cn(C)nc3C)CCC2=O)cc1 (stereo not drawn)	.	-	-	-	.	-	.
COc1ccc(-c2cc(C(=O)Nc3ccccc3O)c3ccccc3n2)cc1OC	-	-	-	-	-	-	.
Cc1csc2nc(COC(=O)c3ccc(Cl)c([N+](=O)[O-])c3)cc(=O)n12	-	59	-	-	-	-	-
c1ccc(C2CC(c3ccccc3)n3c(nc4ccccc43)N2)cc1 (stereo not drawn)	-	76	-	-	-	-	-
